High-throughput results deposited in PubChem BioAssay by National Center for Advancing Translational Sciences (NCATS).
D2 ag-1: HTS Assay for Allosteric Agonists of the Human D2 Dopamine Receptor: Primary Screen for Agonists. D(2) dopamine receptor (Homo sapiens), P14416. HEK293 T-REx D2 cells, calcium flux agonist mode. activation, % at 2 µM. 340,000 tested, 0.53% active;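 active = activation over 3 SD above normal in the single-dose calcium agonist read, cut at about 30% in these data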; note: 0% is about no effect
Target sequence (P14416 whole entry, looked up): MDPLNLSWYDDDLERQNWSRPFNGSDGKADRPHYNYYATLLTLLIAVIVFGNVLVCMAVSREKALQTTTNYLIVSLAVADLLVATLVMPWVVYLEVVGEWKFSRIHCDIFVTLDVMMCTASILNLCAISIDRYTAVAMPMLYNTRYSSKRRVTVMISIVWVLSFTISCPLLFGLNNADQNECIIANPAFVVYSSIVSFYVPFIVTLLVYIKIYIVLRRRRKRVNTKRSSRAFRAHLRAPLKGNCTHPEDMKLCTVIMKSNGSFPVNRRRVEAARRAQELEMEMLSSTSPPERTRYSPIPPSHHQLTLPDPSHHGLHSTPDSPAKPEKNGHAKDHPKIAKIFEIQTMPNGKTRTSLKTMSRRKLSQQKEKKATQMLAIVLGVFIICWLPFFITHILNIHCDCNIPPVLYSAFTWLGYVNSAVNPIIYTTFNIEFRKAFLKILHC
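Agonism is scored from calcium flux in a force-coupled, inducible HEK293 cell line expressing D2, read kinetically for 180 s after compound addition against dopamine controls.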
D2 ag-2: Beta-Arrestin HTS for Positive Allosteric Modulators of the Human D2 Dopamine Receptor: Agonists; DiscoveRx PathHunter D2 beta-arrestin, luminescence, 90 min; 100% = 57 uM dopamine signal; activation, % (concentration not given with the values); 360,000 tested, 0.084% active; AID 624465, 2012; in the data active = activation above about 40%; inconclusive = between about 15% and that limit
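DiscoveRx PathHunter D2 beta-arrestin cells (2,100/well) attached overnight, then compound-stimulated 90 min at 37 C in HBSS/10 mM HEPES/0.1% Tween-20 buffer; beta-galactosidase complementation read by luminescence after 1 h at ambient temperature. Dopamine 57 uM final (EC100) as control.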
D2 PAM-1: Beta-Arrestin HTS for Positive Allosteric Modulators of the Human D2 Dopamine Receptor: Potentiators | AID 624464, 2012 | DiscoveRx D2 beta-arrestin cells, luminescence, 90 min; 100% = 57 uM dopamine signal | D(2) dopamine receptor (Homo sapiens), P14416 | potentiation, % (concentration not given with the values) | 360,000 tested, 0.23% active; in the data active = potentiation above about 50%; inconclusive = mostly about 30% to 49%
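D2 cells co-treated with compound plus 50 nM dopamine (EC20) for 90 min at 37 deg C to detect potentiation. Beta-arrestin recruitment was read as enzyme-fragment luminescence after 1 h at ambient temperature. Full response was set by 57 uM dopamine.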
D2 antag: HTS Assay for Allosteric Antagonists of the Human D2 Dopamine Receptor: Primary Screen for Antagonists; D(2) dopamine receptor (Homo sapiens), P14416; HEK293 TREx D2 cells, calcium flux, dopamine EC80; inhibition, % at 10 µM; 340,000 tested, 2% active; in the data active = inhibition above about 30%; inactive = below that, where a call was filed; note: 0% is about no effect
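Calcium mobilization kinetics were recorded at 1 s intervals in tetracycline-induced HEK293 T-REx D2 cells, first for 180 s after compound addition and then 180 s after EC80 dopamine.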
D2 PAM-2: HTS Assay for Positive Allosteric Modulators of the Human D2 Dopamine Receptor: Primary Screen for Potentiators; 340,000 tested, 0.34% active; D(2) dopamine receptor (Homo sapiens), P14416; HEK293 T-REx D2, calcium flux, EC20 dopamine potentiation; potentiation, % at 10 µM;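 active = potentiation over 3 SD above the plate norm, cut at about 30% in these data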; note: 0% is about no effect
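Primary screen. Calcium kinetics in induced HEK293 T-REx D2 cells: compound pre-addition 180 s, EC20 dopamine, 180 s more.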
Active calls of the source: *; u = inconclusive; x = no result given. In the library only some 2.4% were active in any assay of this set; here they are far more common.

SMILES	D2 ag-1	D2 ag-2	D2 PAM-1	D2 antag	D2 PAM-2
Cc1sc2ncn(CC(=O)N3CCC4(CC3)OCCO4)c(=O)c2c1C	0.2	-1.7	1.2	9.7	30.0*
c1ccc2cc(CC3=NCCN3)ccc2c1	11.5	0.7	-6.9	-16.3	5.7
Cc1ccc(OCC(=O)Nc2ccc(Cl)cc2C(=O)c2ccccc2)c(Br)c1	0.3	x	x	x	-1.7
O=C(Nc1ccc2c(c1)OCO2)c1cccn(Cc2ccc(F)cc2)c1=O	0.7	x	x	x	1.8
Cc1ccc(CN2CCN(Cc3ccccc3F)CC2)cc1	-1.3	-4.2	-21.5	38.9*	-15.4
COc1ccc2c(CCN)c[nH]c2c1	1.0	0.2	-14.8	8.3	-5.2
COc1ccccc1N1CCN(Cc2ccc(Cl)cc2Cl)CC1	-1.5	-0.1	-34.6	34.7*	-29.8
CCOC(=O)C(NC(=O)CCl)(Nc1ccc(C(O)(C(=O)OCC)C(F)(F)F)cc1)C(F)(F)F (configuration not stated)	0.3	-2.9	-8.2	-1.3	2.9
CSc1ncc(CN2CCCC(C(=O)c3ccccc3SC)C2)cn1 (configuration not stated)	-1.4	-4.9	-33.6	5.1	-15.3
COc1c(C)cc(C(=O)C2CCCN(Cc3cccc(C)n3)C2)cc1C (configuration not stated)	37.7*	-4.9	-16.2	5.0	-6.3
Cc1cccc(CN2CCN(c3ccc(Cl)cc3)CC2)c1	-5.8	-5.6	-6.5	34.3*	-18.5
Cc1ccc(Cn2cccc(C(=O)Nc3cc([N+](=O)[O-])ccc3C)c2=O)cc1	-2.3	x	x	x	-6.5
COc1cccc(-n2c(/C=C/c3cccc(C)c3)nc3ccccc3c2=O)c1	0.8	x	x	x	-3.4
Cc1oc(-c2ccc(Cl)cc2)nc1CN1C(=O)CN=C(c2ccccc2)c2ccccc21	x	x	x	x	-3.9
O=C(Nc1ccccc1C(F)(F)F)c1cccn(Cc2ccccc2)c1=O	0.6	x	x	x	5.5
Cc1ccc(O)c(CN2CCN(c3ccccc3)CC2)c1	4.7	-3.2	-42.8	38.4*	-23.5
CCc1nn(CC(=O)N2CCC3(CC2)OCCO3)c(=O)c2cc3ccccc3n12	31.8*	2.8	-1.6	-5.0	-12.1
COc1ccc(C(CNC(=O)c2ccc3c(c2)CCC3)N(C)C)cc1 (configuration not stated)	-0.8	-3.6	-17.0	79.5*	-27.9
Cc1cc(C)cc(OCC(=O)Nc2ccc(Cl)cc2C(=O)c2ccccc2)c1	-1.5	x	x	x	-7.6
CCCCc1nc2ccccc2c(=O)n1-c1cccc(OC)c1	-2.5	x	x	x	9.7
CCCN1CCCC(C(=O)c2cc(C)c(OC)c(C)c2)C1 (configuration not stated)	0.7	-1.6	-13.5	86.3*	-27.4
COC(=O)C1=C(c2cc3ccccc3s2)C[C@@H]2CC[C@H]1N2C(=O)NC1CC1	x	-0.1	-16.5	x	x
O=c1cc(CN2CC=C(c3ccccc3)CC2)c2c(ccc3ccccc32)o1	19.6	0.7	-13.3	-0.5	-4.9
COC(=O)C1=C(c2ccc(C(C)=O)cc2)C[C@@H]2CC[C@H]1N2C	-0.1	-1.2	-8.4	-8.6	-6.0
COc1cc2c(cc1O)[C@@H]1Cc3ccc(OC)c(O)c3CN1CC2	-0.9	9.0	-4.6	75.2*	-11.6
SMILES	D2 ag-1	D2 ag-2	D2 PAM-1	D2 antag	D2 PAM-2
CCCCCCN1CCN(c2ccccc2Cl)CC1	4.2	1.7	-10.8	76.1*	-27.9
CCCC1=C(C(=O)OCC)C2(C(=O)Nc3ccc(C)cc32)C(C#N)=C(N)O1 (configuration not stated)	-0.2	4.8	u	6.8	19.3
Fc1ccc(CN2CCN(c3ccc(Cl)cc3)CC2)cc1	0.0	-1.2	-12.9	-13.0	-20.0
Cc1ccc(CN2C3CCCC2CC(NC(=O)Nc2cccc(F)c2)C3)cc1 (configuration not stated)	1.1	-2.3	-26.1	75.0*	-28.4
Cc1cc(C)cc(N2C(=O)NC(=O)/C(=C\c3cccn3-c3ccc(Cl)cc3)C2=O)c1	-0.4	0.6	-7.4	37.8*	8.8
O=c1c2ccccc2nc(/C=C/c2ccc(F)cc2)n1-c1ccccn1	0.3	-4.3	-4.2	-16.7	7.1
